# Measurements from PubChem BioAssay (NCI).
# About 79,000 compounds went through this panel and 15% of them were active in at least one assay; those are over-represented in the sample as a whole. Unmarked numbers belong to inactive results. Calls of active or inactive are those of the source. Cut-off read from the data, not from the text of the source: active = growth inhibition above about 70%; inactive = the rest.
# How the values were obtained:
# [1] = NCI Yeast Anticancer Drug Screen. Data for the rad52 strain (AID 147);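 note: 0% = growth of vehicle-treated control cultures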; conditions: S. cerevisiae rad52 mutant growth inhibition, active compounds read high
# How it was run: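 Vehicle-treated cultures served as the reference for growth inhibition of compound-exposed yeast bearing a DNA repair mutation.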
# [2] = NCI Yeast Anticancer Drug Screen. Data for the wt1 strain (AID 149);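 note: 0% = growth of vehicle-treated wt1 cultures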; conditions: S. cerevisiae wt1 strain (SPY 50644) growth inhibition, active compounds read high
# How it was run: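 Each compound is tested on wt1 yeast and the loss of growth versus vehicle gives the inhibition value.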
# [3] = NCI Yeast Anticancer Drug Screen. Data for the rad50EPP+ strain (AID 151);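 note: 0% = growth of vehicle-treated control cultures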; conditions: S. cerevisiae rad50 mutant strain, active compounds read high
# How it was run: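 In this screen, rad50EPP+ yeast were exposed to compounds. Growth inhibition was scored against vehicle-treated controls.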
# [4] = NCI Yeast Anticancer Drug Screen. Data for the mgt1 strain (AID 153); conditions: S. cerevisiae mgt1 mutant growth inhibition, active compounds read high
# How it was run: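 mgt1 strain exposed; growth vs vehicle control recorded as inhibition.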
# [5] = NCI Yeast Anticancer Drug Screen. Data for the rad50 strain (AID 155);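 note: 0% = growth of vehicle-only cultures of the same strain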; conditions: S. cerevisiae rad50 strain growth inhibition, active compounds read high
# How it was run: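 Vehicle-treated cultures provide the reference for the growth inhibition reported for compound-exposed, repair-deficient yeast.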
# [6] = NCI Yeast Anticancer Drug Screen. Data for the mec2-1 strain (AID 157); conditions: S. cerevisiae mec2-1 strain, active compounds read high
# How it was run: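 Vehicle-treated cultures served as reference for growth inhibition of compound-exposed mec2-1 yeast.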
# [7] = NCI Yeast Anticancer Drug Screen. Data for the rad14 strain (AID 159);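 note: 0% = growth of vehicle-treated control cultures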; conditions: S. cerevisiae rad14 strain growth inhibition, active compounds read high
# How it was run: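 Inhibition of growth is reported for a repair-deficient yeast mutant following compound treatment, calculated relative to cultures that received vehicle.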
# [8] = NCI Yeast Anticancer Drug Screen. Data for the sgs1 mgt1 strain (AID 161);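 note: 0% = growth of cultures given vehicle only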; conditions: S. cerevisiae sgs1 mgt1 strain, active compounds read high
# How it was run: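 Genetically altered yeast, compound exposure, growth inhibition relative to vehicle.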
# [9] = NCI Yeast Anticancer Drug Screen. Data for the CLN2oe strain (AID 163);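 note: 0% = growth of vehicle-only control cultures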; conditions: S. cerevisiae CLN2oe strain, active compounds read high
# How it was run: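 Inhibition relative to vehicle-treated yeast is reported. Cells: strain with genetic alteration in cell-cycle control, grown with compound.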
# [10] = NCI Yeast Anticancer Drug Screen. Data for the cln2 rad14 strain (AID 165);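 note: 0% = growth equal to vehicle treated cultures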; conditions: S. cerevisiae cln2 rad14 strain, active compounds read high
# How it was run: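 Each compound was tested on cln2 rad14 yeast. Inhibition of growth was calculated against vehicle-exposed controls.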
# [11] = NCI Yeast Anticancer Drug Screen. Data for the bub3 strain (AID 167); conditions: S. cerevisiae bub3 mutant strain, active compounds read high
# How it was run: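 Mutant yeast screening strain plus compound; vehicle-treated cultures serve as the 0% inhibition reference.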
# [12] = NCI Yeast Anticancer Drug Screen. Data for the wt2 strain (AID 169); conditions: S. cerevisiae wt2 strain growth inhibition, active compounds read high
# How it was run: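 Inhibition of yeast growth was determined after compound treatment, normalised to controls receiving only vehicle.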
# [13] = NCI Yeast Anticancer Drug Screen. Data for the sgs1 strain (AID 173);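 note: 0% = growth of vehicle-only control cultures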; conditions: S. cerevisiae sgs1 mutant, active compounds read high
# How it was run: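 Screen format: yeast with repair or checkpoint alterations, compound exposure, growth read relative to vehicle.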
# [14] = NCI Yeast Anticancer Drug Screen. Data for the mlh1 rad18 strain (AID 175); conditions: S. cerevisiae mlh1 rad18 strain growth inhibition, active compounds read high
# How it was run: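 Vehicle-treated cultures served as the reference for growth inhibition in a yeast strain carrying DNA damage repair alterations exposed to each compound.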
# [15] = NCI Yeast Anticancer Drug Screen. Data for the rad18 strain (AID 177); conditions: S. cerevisiae rad18 mutant growth inhibition, active compounds read high
# How it was run: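 Test articles were incubated with altered yeast defective in DNA damage repair. Results are given as inhibition of growth versus vehicle.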
# [16] = at 5.0 µM (retest, dose inferred, filed as 0.5)
# [17] = at 50.0 µM (retest, dose inferred, filed as 5.0)
smiles,measurement,setting,value
CC(=O)OCC(=O)C1(O)CCC2C3CCC4CCCCC4(C)C3CCC21C (stereo not drawn),growth inhibition,[1]; at 1.2 µM,-52%
same,growth inhibition,[1]; at 3.7 µM,-27%
same,growth inhibition,[1]; at 11.0 µM,21%
same,growth inhibition,[1]; at 33.0 µM,55%
same,growth inhibition,[1]; at 100.0 µM,83% (active)
same,growth inhibition,[2]; at 1.2 µM,-20%
same,growth inhibition,[2]; at 3.7 µM,-14%
same,growth inhibition,[2]; at 11.0 µM,7%
same,growth inhibition,[2]; at 33.0 µM,50%
same,growth inhibition,[2]; at 100.0 µM,77% (active)
same,growth inhibition,[3]; at 1.2 µM,-9%
same,growth inhibition,[3]; at 3.7 µM,-16%
same,growth inhibition,[3]; at 11.0 µM,-40%
same,growth inhibition,[3]; at 33.0 µM,-22%
same,growth inhibition,[3]; at 100.0 µM,-25%
same,growth inhibition,[4]; at 1.2 µM,3%
same,growth inhibition,[4]; at 3.7 µM,3%
same,growth inhibition,[4]; at 11.0 µM,34%
same,growth inhibition,[4]; at 33.0 µM,57%
same,growth inhibition,[4]; at 100.0 µM,88% (active)
same,growth inhibition,[5]; at 1.2 µM,13%
same,growth inhibition,[5]; at 3.7 µM,-25%
same,growth inhibition,[5]; [16],59%
same,growth inhibition,[5]; at 11.0 µM,13%
same,growth inhibition,[5]; at 33.0 µM,53%
same,growth inhibition,[5]; [17],78% (active)
same,growth inhibition,[5]; at 50.0 µM,83.2% (active)
same,growth inhibition,[5]; at 100.0 µM,87% (active)
same,growth inhibition,[6]; at 1.2 µM,-3%
same,growth inhibition,[6]; at 3.7 µM,-10%
same,growth inhibition,[6]; [16],64%
same,growth inhibition,[6]; at 11.0 µM,14%
same,growth inhibition,[6]; at 33.0 µM,41%
same,growth inhibition,[6]; [17],84% (active)
same,growth inhibition,[6]; at 50.0 µM,61.5%
same,growth inhibition,[6]; at 100.0 µM,81% (active)
same,growth inhibition,[7]; at 1.2 µM,-31%
same,growth inhibition,[7]; at 3.7 µM,-17%
same,growth inhibition,[7]; at 11.0 µM,8%
same,growth inhibition,[7]; at 33.0 µM,60%
same,growth inhibition,[7]; at 100.0 µM,86% (active)
same,growth inhibition,[8]; [16],-11%
same,growth inhibition,[8]; [17],60%
same,growth inhibition,[8]; at 50.0 µM,70.5% (active)
same,growth inhibition,[9]; at 1.2 µM,10%
same,growth inhibition,[9]; at 3.7 µM,23%
same,growth inhibition,[9]; at 11.0 µM,34%
same,growth inhibition,[9]; at 33.0 µM,60%
same,growth inhibition,[9]; at 100.0 µM,82% (active)
same,growth inhibition,[10]; [16],35%
same,growth inhibition,[10]; [17],75% (active)
same,growth inhibition,[10]; at 50.0 µM,76% (active)
same,growth inhibition,[11]; at 1.2 µM,-24%
same,growth inhibition,[11]; at 3.7 µM,-13%
same,growth inhibition,[11]; [16],56%
same,growth inhibition,[11]; at 11.0 µM,26%
same,growth inhibition,[11]; at 33.0 µM,46%
same,growth inhibition,[11]; [17],74% (active)
same,growth inhibition,[11]; at 50.0 µM,76% (active)
same,growth inhibition,[11]; at 100.0 µM,82% (active)
same,growth inhibition,[12]; at 1.2 µM,-50%
same,growth inhibition,[12]; at 3.7 µM,-54%
same,growth inhibition,[12]; at 11.0 µM,-17%
same,growth inhibition,[12]; at 33.0 µM,27%
same,growth inhibition,[12]; at 100.0 µM,74% (active)
same,growth inhibition,[13]; at 1.2 µM,-16%
same,growth inhibition,[13]; at 3.7 µM,-16%
same,growth inhibition,[13]; at 11.0 µM,14%
same,growth inhibition,[13]; at 33.0 µM,38%
same,growth inhibition,[13]; at 100.0 µM,79% (active)
same,growth inhibition,[14]; [16],47%
same,growth inhibition,[14]; [17],80% (active)
same,growth inhibition,[14]; at 50.0 µM,70.8% (active)
same,growth inhibition,[15]; at 1.2 µM,10%
same,growth inhibition,[15]; at 3.7 µM,24%
same,growth inhibition,[15]; at 11.0 µM,32%
same,growth inhibition,[15]; at 33.0 µM,67%
same,growth inhibition,[15]; at 100.0 µM,92% (active)
NC(=NCc1ccccc1)N/N=C\c1ccnc2ccccc12,growth inhibition,[1]; at 1.2 µM,0%
same,growth inhibition,[1]; at 3.7 µM,-3%
same,growth inhibition,[1]; at 11.0 µM,0%
same,growth inhibition,[1]; at 33.0 µM,0%
same,growth inhibition,[1]; at 100.0 µM,32%
same,growth inhibition,[2]; at 1.2 µM,-1%
same,growth inhibition,[2]; at 3.7 µM,-1%
same,growth inhibition,[2]; at 11.0 µM,-2%
same,growth inhibition,[2]; at 33.0 µM,0%
same,growth inhibition,[2]; at 100.0 µM,2%
same,growth inhibition,[3]; at 1.2 µM,-2%
same,growth inhibition,[3]; at 3.7 µM,0%
same,growth inhibition,[3]; at 11.0 µM,1%
same,growth inhibition,[3]; at 33.0 µM,1%
same,growth inhibition,[3]; at 100.0 µM,4%
same,growth inhibition,[4]; at 1.2 µM,-4%
same,growth inhibition,[4]; at 3.7 µM,-3%
same,growth inhibition,[4]; at 11.0 µM,0%
same,growth inhibition,[4]; at 33.0 µM,3%
same,growth inhibition,[4]; at 100.0 µM,76% (active)
same,growth inhibition,[5]; at 1.2 µM,1%
same,growth inhibition,[5]; at 3.7 µM,2%
same,growth inhibition,[5]; [16],-2%
same,growth inhibition,[5]; at 11.0 µM,4%
same,growth inhibition,[5]; at 33.0 µM,7%
same,growth inhibition,[5]; [17],46%
same,growth inhibition,[5]; at 50.0 µM,36%
same,growth inhibition,[5]; at 100.0 µM,39%
same,growth inhibition,[6]; at 1.2 µM,-1%
same,growth inhibition,[6]; at 3.7 µM,0%
same,growth inhibition,[6]; [16],2%
same,growth inhibition,[6]; at 11.0 µM,-1%
same,growth inhibition,[6]; at 33.0 µM,7%
same,growth inhibition,[6]; [17],56%
same,growth inhibition,[6]; at 50.0 µM,48.8%
same,growth inhibition,[6]; at 100.0 µM,27%
same,growth inhibition,[7]; at 1.2 µM,0%
same,growth inhibition,[7]; at 3.7 µM,3%
same,growth inhibition,[7]; at 11.0 µM,12%
same,growth inhibition,[7]; at 33.0 µM,36%
same,growth inhibition,[7]; at 100.0 µM,61%
same,growth inhibition,[8]; [16],-6%
same,growth inhibition,[8]; [17],75% (active)
same,growth inhibition,[8]; at 50.0 µM,66.3%
same,growth inhibition,[9]; at 1.2 µM,-6%
same,growth inhibition,[9]; at 3.7 µM,-6%
same,growth inhibition,[9]; at 11.0 µM,1%
same,growth inhibition,[9]; at 33.0 µM,22%
same,growth inhibition,[9]; at 100.0 µM,70% (active)
same,growth inhibition,[10]; [16],9%
same,growth inhibition,[10]; [17],62%
same,growth inhibition,[10]; at 50.0 µM,21.1%
same,growth inhibition,[11]; at 1.2 µM,0%
same,growth inhibition,[11]; at 3.7 µM,0%
same,growth inhibition,[11]; [16],-5%
same,growth inhibition,[11]; at 11.0 µM,1%
same,growth inhibition,[11]; at 33.0 µM,13%
same,growth inhibition,[11]; [17],60%
same,growth inhibition,[11]; at 50.0 µM,22.4%
same,growth inhibition,[11]; at 100.0 µM,56%
